Compound activity (PubChem BioAssay)
Shiga inhibitor: Shiga toxin inhibition; Vero cells, Shiga toxin protein synthesis inhibition reporter; inhibition, % at 38.7 µM; 290,000 compounds, 9.2% hits; in the data active = inhibition mostly above about 28%, no sharp cut-off; inactive = mostly below about 43%; also: 0% is about no effect
AMA1 RON2 block: disrupts binding of P. falciparum AMA1 to RON2. AlphaScreen AMA1-biotinylated RON2 peptide binding. AID 720542. Potency, µM (top dose mostly 58.2 µM), inactives show at the top dose activity change, negative = inhibition, actives largely listed as inhibitors. 360,000 compounds, 0.2% hits; active = well fitted inhibition curve with a large enough effect; inconclusive = small, poorly fitted or top-dose-only effect; inactive = no such curve, though single readings can be large or run the other way;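 also: potency is read from the fitted curve at half-maximal effect; 0% = vehicle wells and -100% = peptide control; nearly all actives have a fitted effect of over 45% in size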
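AMA1 (3D7) with his tag at 25 nM final met compounds first, then biotinylated RON2 peptide at 25 nM; detection used donor plus acceptor beads, 10 µg/mL apiece, read by AlphaScreen after 30 min at room temperature.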
Cycloheximide cs: affects cycloheximide protein synthesis inhibition readout, counter-screen | cell reporter, cycloheximide protein synthesis inhibition counterscreen | max response, % | 300,000 compounds, 12% hits; in the data active = max response mostly above about 13%, no sharp cut-off; inactive = mostly below about 14%; also: read at 38.3 µM for the half of the compounds with a filed dose; 0% is about no effect
LASV entry inh: inhibitors of Lassa virus binding or cell entry. Lassa virus pseudotype entry inhibition, cell reporter. Potency, µM (titrated, usually from 37.9 µM), without a hit: top-dose activity change, negative = inhibition, most hits filed as inhibitors. 300,000 compounds, 1.2% hits; calls by dose curve; tested in HEK293 cells; also: potency is read from the fitted curve at half-maximal effect; % is scaled to controls: 0 for no effect and ±100 for the full control effect; nearly all actives have a fitted effect of over 50% in size
MARV entry inh: blocks Marburg virus binding to or entry into cells; Marburg virus pseudotyped entry inhibition, cell reporter; Potency, µM (titrated, usually from 37.8 µM), for inactives: top-dose activity change, negative = inhibition, hits mostly inhibitors; 300,000 compounds, 1.8% hits; AID 540276; calls by dose curve; tested in HEK293 cells; also: potency is read from the fitted curve at half-maximal effect; % is scaled to controls: 0 for no effect and ±100 for the full control effect
Active calls of the source: *; ? = inconclusive; · = no result shown; + = active, no number; [ ] = remark or other dose. Many of the other results were omitted from the sample, so hits are more common in it than they were.

SMILES	Shiga inhibitor	AMA1 RON2 block	Cycloheximide cs	LASV entry inh	MARV entry inh
CCS(=O)(=O)c1ccc(O)c(NC(=O)c2ccc(S(=O)(=O)N3CCCCCC3)cc2)c1	·	-5%	·	7%[46.1 µM]	-26%[46.1 µM]
CN1/C(=C\C(=S)NC(=O)c2ccccc2Cl)C(C)(C)c2ccccc21	40	-15%[11.6 µM]	-3	6%	?
C/C(=N\NC(=O)c1cccc([N+](=O)[O-])c1)c1ccco1	50*	2%	15*	14%	5%[46.1 µM]
Oc1ccccc1/C=N/NP(=S)(c1ccccc1)c1ccccc1	23	32%	14	2%	5%[46.1 µM]
Cc1nn(CCC(=O)N2CCN(c3ccccc3)CC2)c(C)c1S(=O)(=O)N1CCCC1	·	·	·	-3%[46.1 µM]	·
CCSc1nnc2ccc(-c3ccc(OC)c(OC)c3)nn12	19	1%	25*	-24%	-23%[46.1 µM]
O=[N+]([O-])c1ccc(O)c(Nc2ncnc3ccc(Br)cc23)c1	8	-14%	-4	?	?
Fc1cnc(N2CCOCC2)nc1N1CCc2ccccc21	+	0%	12	16%	?
COC(=O)N/N=C(\C)c1ccco1	2	17%	2	4%	-7%[46.1 µM]
N#Cc1ccc(NC(=O)C2=COCCO2)cc1	·	0%	·	·	·
COc1cc(NC(=O)c2cc(C3CC3)on2)c(OC)cc1Cl	5	17%	4	·	·
Cc1ccc(NC(=O)N(Cc2cccnc2)Cc2ccco2)cc1C	-5	-3%	-4	?	?
Cn1nc(C(F)(F)F)cc1-c1ccc(/C=C(\C#N)C(=O)c2ccccc2)s1	15	-10%	6	11%[46.1 µM]	13%[46.1 µM]
CC(C)Sc1nnc(NC(=O)C2CC2)s1	+	4%	35*	·	·
C/C(=N/NC(=O)c1ccccn1)c1c[nH]c2ccccc12	92*	96%	56*	·	·
Cn1c(SCc2ccccc2)nnc1-c1ccco1	82*	8%	41*	?	26%[46.1 µM]
Cn1c2ccccc2c(=O)c2ccc(C#Cc3ccccn3)cc21	10	-14%	2	·	·
CCOC(=O)c1ccc(OCc2nc(-c3cccs3)no2)cc1	33	22%	16*	?	26%
CCOc1ccc(NCc2nc3ccccc3n2CCOc2ccccc2)cc1	61*	14µM*	38*	?	?
CC1(C(=O)NS(=O)(=O)Cc2cccc(Cl)c2)CCN1C(=O)C/C=C/c1ccccc1 (stereo not given)	·	-2%	·	·	·
CCCCCCCCCn1c2c(c(=N)c3c1CCC3)CCCC2	-53	5%	-8	4.1µM*	?
O=C(CSC(=S)N1CCCCC1)N1N=CCC1c1ccccc1 (stereo not given)	163*	-2%	71*	15%	29%
CC(=O)Nc1cccc(C(=O)/C=C/c2ccc(C)cc2)c1	12	-1%	17*	?	?
N/C(=N\OC(=O)C1CCCCC1)c1cccc([N+](=O)[O-])c1	106*	-15%	66*	?	12%
COc1ccc2cc3cc(C(=O)NCc4ccccn4)oc3nc2c1	38	28%	11	-13%	-11%
SMILES	Shiga inhibitor	AMA1 RON2 block	Cycloheximide cs	LASV entry inh	MARV entry inh
CCN1C(=O)C(CC(=O)Nc2ccc(OC)cc2)N(Cc2cccnc2)C1=S (stereo not given)	-12	12µM*	1	1%	-20%
COc1ccccc1OCC(=O)Nc1ccc(S(=O)(=O)N2CCCC2)cc1	-3	-7%	-4	-16%	0%[46.1 µM]
COc1cccc(CC(=O)Nc2nc(-c3cccnc3)cs2)c1	-15	-13%	0	?	3%
COC(=O)c1ccc(C2/C(=C(/O)c3ccc4c(c3)CC(C)O4)C(=O)C(=O)N2Cc2cccnc2)cc1 (stereo not given)	-6	-15%	-4	·	·
CS(=O)(=O)Nc1cccc(C2=NN(S(C)(=O)=O)C(c3ccc4c(c3)OCO4)C2)c1 (stereo not given)	50*	-2%	25*	?	-6%
Cc1ccc(NS(=O)(=O)c2cccc(C(=O)NCC3CCCO3)c2)cc1 (stereo not given)	·	0%	·	10µM*	?
COc1ccc(/C=N/NC(=O)c2ccc(COc3ccccc3Cl)o2)cc1	22	-6%	15	-27%	-25%
CCOCCCN(C)C1CCN(C(=O)c2oc3ccccc3c2NC(=O)c2ccc(F)cc2)CC1	17	11%	-2	·	·
COc1ccc(NC(=O)CSC2=C(C#N)C(c3ccco3)C3=C(CCCC3=O)N2)c(OC)c1 (stereo not given)	-13	2%	14	-15%	?
COc1ccc(C(=O)NCCN2C(=O)S/C(=C\c3cccnc3)C2=O)cc1[N+](=O)[O-]	43*	-12%	25*	4%[46.1 µM]	-2%[46.1 µM]
COc1ccc(/C(O)=C/C(=O)C(=O)NNC(=O)c2ccccc2)cc1	33	45%	30*	1%[46.1 µM]	17%[46.1 µM]
COc1ccc(-c2nc3cc(C(C)C)ccc3o2)cc1NC(=O)c1ccccc1[N+](=O)[O-]	·	·	·	5%[46.1 µM]	31%[46.1 µM]
O=C(Nc1ccc(C(=O)O)cc1)/C(=C\c1ccc2c(c1)OCO2)NC(=O)c1ccc(Br)cc1	-5	-1%	39*	1%	?
CN(C(=O)c1cc(-c2ccccc2)on1)C1CCCCC1	73*	0%	37*	?	?
O=S1(=O)CC(N2CCC(Cc3ccccc3)CC2)CN1C1CCCCC1 (stereo not given)	·	-15%	·	·	·
CCOC(=O)c1cnc2c(C)c(Cl)ccc2c1Nc1ccc(S(=O)(=O)Nc2ncccn2)cc1	-5	·	-5	2%	0%
COc1cc2nc(N3CCN(c4cc(C)ccc4C)CC3)nc(N)c2cc1OC	-21	-19%	-15	?	4.5µM*
N#CCn1cnc2c(oc3ccccc32)c1=O	10	1%	13*	·	·
O=C(NCCN1C(=O)S/C(=C\c2cccnc2)C1=O)C1=NN(c2ccccc2)C(=O)CC1	-4	8%	-2	-13%	1%[46.1 µM]
COc1cc(C=NNc2ncnc3c2cnn3-c2ccccc2)ccc1O	·	·	·	16µM*	·
NC(=O)C1CC(=O)N(c2ccc(OCc3ccc(Cl)cc3)cc2)C1 (stereo not given)	79*	10%	50*	·	·
Cc1cc(C)nc(Sc2ccc(/C=C(\C#N)C(=O)Nc3ccccc3)o2)n1	14	6%	15	2%	14%
CN(C)S(=O)(=O)c1cccc(C(=O)Nc2ccccc2)c1	42	-4%	15	-3%	2%[46.1 µM]
CC1C(=O)N2CCCc3cc(NC(=O)CC(C)(C)C)cc1c32 (stereo not given)	11	-14%	-5	·	·
COc1ccc(C(=O)N(Cc2sccc2C)C2CCS(=O)(=O)C2)cc1Cl (stereo not given)	·	·	·	11%[46.1 µM]	-16%[46.1 µM]
SMILES	Shiga inhibitor	AMA1 RON2 block	Cycloheximide cs	LASV entry inh	MARV entry inh
COc1ccc(OC)c(N=CC2=C(O)CC(C)(C)CC2=O)c1	-5	39%	4	2%	0%
Cc1ccccc1NC(=O)C1Cc2ccccc2CN1C(=O)OCc1ccccc1 (stereo not given)	12	-6%	-3	2%	?
CCOC(=O)NCc1ccc2c(c1)cc(C)n2C	23	-5%	15*	-5%	3%
COc1ccc(CC(=O)O/N=C(\N)c2ccccn2)cc1	75*	61%	64*	15%[46.1 µM]	?
COc1ccc(CNC(=O)c2ccc3c(c2)N(C)CCS3)cc1	23	-4%	+	·	·
O=C(c1ccccc1)c1ccc(Cn2cc(-c3ccccc3)nn2)cc1	57*	0%	24*	·	·
NC(=O)c1ccccc1NC(=O)NC1CCCCC1	10	10%	-6	-8%	3%
Cc1cccc(OC(C)C(=O)Nc2nc(-c3cccnc3)cs2)c1 (stereo not given)	·	2%	·	·	·
